We go through 39 compounds from PubChem BioAssay (NCI).

SMILES strings stand for the structures. This is part of a sample that, as a whole, favours compounds with a hit. Of some 83,000 tested, about 20% had one in any assay.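 Single-dose data. Exposure time 48 hours. Values below 10 considered active.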 The source made the active and inactive calls.

The test concerns DU-145 prostate. The test is described as follows: NCI-60 one-dose screen, 48 h (100 = growth as untreated, 0 = no growth, -100 = all killed). Conditions: 10 µM.
As to `C=CC(=O)OCCCCCCCC`, the growth is 102% (inactive).
`CCOC(=O)CNN`: the growth was 98.6% (inactive).
Then `NNc1ccccc1C(=O)O`, with 121% (inactive); and `CCOC(=O)C1=C(Nc2ccc(Br)cc2)C(=O)N(CC)C1`, with 107% (inactive); and `Cc1cc(C(O)(c2ccc(Nc3ccccc3)cc2)c2ccc(Nc3ccc(S(=O)(=O)O)cc3)cc2)ccc1N` (centres undefined), with 11.7% (inactive).
Take `CC1(c2ccccc2)NC(=O)NC1=O` (centres undefined): the growth was 125% (inactive).
With `C=CC[N+](C)(C)C` the figure was 120% (inactive); with `O=C1N(C[P+](c2ccccc2)(c2ccccc2)c2ccccc2)CCCN1C[P+](c1ccccc1)(c1ccccc1)c1ccccc1`, 117% (inactive).
With `Brc1cnc2ccccc2c1` the figure was 102% (inactive); with `Nc1ccc(N)c([N+](=O)[O-])c1`, 104% (inactive).
As for `CSC[C@H](NC(=O)COc1cccc2cnccc12)C(=O)NC(Cc1ccccc1)C(O)C(=O)N1CSC[C@H]1C(=O)NC(C)(C)C` (some centres undefined), the growth is 98.9% (inactive).
Consider `OC(c1ccccn1)C(O)c1ccccn1` (centres undefined), for which the growth is 115% (inactive).
Then `CCNCCCCNCCCCNCCCCNCCCCNCC`, with 82.1% (inactive); and `NC(=S)CN1CCOCC1`, with 107% (inactive).
As to `CC(C)=CC(=O)OC(=O)C=C(C)C`, the growth was 101% (inactive).
Then `COc1ccc(C(O)c2ccccc2)cc1` (centres undefined), with 108% (inactive); and `N#CC(=Nc1cccc(F)c1)C1=C(O)c2ccccc2C1=O`, with 105% (inactive).
Then `COC(=O)c1ccc(NC(=O)CCl)cc1`, with 103% (inactive); and `O=C(O)CCC(NC(=O)OCc1ccccc1)C(=O)O` (centres undefined), with 98.7% (inactive); and `Cc1cc(C)cc(NCCC#N)c1`, with 114% (inactive).
Consider `O=C(O)/C=C/c1ccc2c(c1)CCC2`, for which the growth is 118% (inactive).
For the compound `O=C1OC(=O)C2C1C1(Cl)C(Cl)=C(Cl)C2(Cl)C2C(=O)OC(=O)C21` (centres undefined), the growth is 116% (inactive).
With `CC(=O)N(C)c1ccc([N+](=O)[O-])cc1` the figure was 122% (inactive).
Then `COc1ccc(/C(C#N)=C2C=C/C(=N/O)c3ccccc3\2)cc1`, with 10.1% (inactive); and `CCOC(=O)C1=C(C)NC(=O)NC1c1cccs1` (centres undefined), with 122% (inactive); and `COc1cc(C2c3cc4c(cc3C3OC(=O)C2C3CO)OCO4)cc(OC)c1OC` (centres undefined), with -41.5% (active).
For `O=C(CCl)N1CCN(C/C=C/c2ccccc2)CC1`, the growth was 110% (inactive).
In the case of `CC(C)(C)n1nc(C2CC2)c(Br)c1NC(=O)c1ccccc1F`, the growth is 121% (inactive).
Then `CCOC(=O)C/C(C)=N\O`, with 107% (inactive); and `O=C(CS)Nc1ccc2ccccc2c1`, with 113% (inactive).
Regarding `C=CCCCCCCCCCOC(C)=O`, the growth is 102% (inactive).
Then `COc1cc(-c2ccc(NC(=O)NC3CC3)c(OC)c2)ccc1NC(=O)NC1CC1`, with 84.9% (inactive); and `CC(=O)OCC(=O)[C@@]1(O)CC[C@H]2[C@@H]3CC[C@@H]4C[C@H](O)CC[C@]4(C)[C@H]3C(=O)C[C@@]21C`, with 120% (inactive).
As to `NC(=O)NC(=O)c1ccc(Cl)cc1`, the growth was 116% (inactive).
`NC(=O)c1ccc(N=C(N)N=C(N)N)cc1`: the growth is 107% (inactive).
For the compound `Oc1ccc(Cc2ccccc2)c2cccnc12`, the growth was 28.9% (inactive).
Then `C/C(=C\c1cc(Cl)ccc1OCC(=O)O)[N+](=O)[O-]`, with 108% (inactive); and `O=[N+]([O-])c1ccc(Cl)c(S(=O)(=O)O)c1`, with 109% (inactive).
Then `CC(CN1CCCCC1)NC(=O)c1scnc1-c1ccccc1` (centres undefined), with 116% (inactive).
